Data from PubChem BioAssay AID1210 (NMMLSC, 2008).

biological target: Estrogen receptor beta (Homo sapiens) (UniProt Q92731); assay: displacement of fluorescent estrogen from ERbeta – cell-based, Cos7 ERbeta-GFP, flow cytometry, primary screen (AID 1210); details: fluorescent estrogen binding, at 10 µM, stronger effect = higher value;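 note: 0% = DMSO vehicle wells and 100% = complete loss of labeled estradiol signal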
Sequence (Q92731 whole entry, looked up): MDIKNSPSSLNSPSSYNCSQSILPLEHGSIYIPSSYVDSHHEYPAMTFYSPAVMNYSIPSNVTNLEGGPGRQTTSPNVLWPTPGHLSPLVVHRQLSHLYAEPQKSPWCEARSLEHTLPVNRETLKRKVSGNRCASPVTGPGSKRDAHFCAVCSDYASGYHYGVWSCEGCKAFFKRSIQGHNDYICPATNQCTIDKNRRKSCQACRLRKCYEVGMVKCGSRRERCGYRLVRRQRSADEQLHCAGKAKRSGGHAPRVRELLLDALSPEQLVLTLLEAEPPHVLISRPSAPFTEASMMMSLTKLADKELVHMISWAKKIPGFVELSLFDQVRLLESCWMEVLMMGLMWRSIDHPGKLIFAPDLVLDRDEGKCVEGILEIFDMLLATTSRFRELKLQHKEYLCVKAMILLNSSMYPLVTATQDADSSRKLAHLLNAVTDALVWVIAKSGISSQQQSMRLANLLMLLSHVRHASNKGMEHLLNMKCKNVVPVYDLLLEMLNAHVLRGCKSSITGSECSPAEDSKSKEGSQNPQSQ

inhibition, inactive:
CCCSc1nc(C)c(-c2csc(C(C#N)=C3CCCC3)n2)cc1C#N 37%, CN(C)NC(=S)Nc1ccc2nc(-c3ccccn3)c(-c3ccccn3)nc2c1 25%, COc1ccc(N2C(=O)c3ccccc3NC2c2ccc(OC)c(CSc3ccccn3)c2)cc1 (stereo not drawn) 36%, COc1cccc2c1NC(C(=O)O)C1CC=CC21 (stereo not drawn) 15%, O=c1oc2cc(O)c(Cl)cc2c2c1CCCC2 8%, COc1ccc2c(c1)C1OCCC1C(c1ccco1)N2 (stereo not drawn) 39%, Nc1nc2c(s1)CCc1c-2cnn1-c1ccccc1 50%, COc1cc2c(cc1OC)CC(C)(C)N(Cc1ccco1)C2 15%, COc1ccc2c(c1)c1c3n2CCNC3CCC1 (stereo not drawn) 18%, CCCCc1cc(=O)oc2c(C)c(O)ccc12 7%, Cc1nc2cc(-c3ccsc3-n3c(C)ccc3C)[nH]n2c(=O)c1Cl 47%, Fc1ccc2c(c1)C1C=CCC1C(c1cc3c(cc1Br)OCO3)N2 (stereo not drawn) 0%, COc1cc([C@@H]2Nc3ccc(S(=O)(=O)Nc4ccccc4F)cc3[C@@H]3C=CC[C@@H]32)cc(OC)c1OC 11%, CCC(Oc1ccc2c3c(c(=O)oc2c1C)CCC3)C(=O)OC (stereo not drawn) 15%, Cc1sc2ncnc(NCc3ccco3)c2c1C 39%, CCCCc1cc2c(=O)c(-c3ccccn3)coc2cc1O 18%, COc1cccc(-c2cc(C(=O)Nc3cc(C)nn3-c3ccccc3)no2)c1 23%, O=c1oc2c(O)c(O)cc3c(=O)oc4c(O)c(O)cc1c4c23 13%, CCCOc1cc(OCCC)c2c3c(c(=O)oc2c1)CCCC3 20%, CCOc1ccc(N=C2NC(=O)S/C2=C\c2ccc(OC)cc2)cc1 47%, CC1(C)CC(=O)c2cn(-c3ccc(Cl)cc3)c(=N)c(C#N)c2C1 12%, CCOC(=O)COc1cc2oc(=O)c3c(c2cc1CC)CCCC3 23%, O=C(COC(=O)C1CC2C=CC1C2)NCc1ccco1 (stereo not drawn) 25%, COc1ccc2c(c1)c(=O)oc1cc3oc(C)c(C)c3cc12 24%, CC1=CC(C)C2(CO)COC(c3ccccc3O)C1C2C (stereo not drawn) 66%, CCOc1cc2c(cc1OCC)C(C(CC)CC)NCC2 (stereo not drawn) 10%, Cc1ccc(-c2n[nH]c(=S)n2/N=C/C=C/c2ccccc2[N+](=O)[O-])cc1 53%, Cc1cccc2cc(C(c3nnnn3C(C)(C)C)N(Cc3ccco3)CC3CCCO3)c(=O)[nH]c12 (stereo not drawn) 18%, CCOC(=O)N1CCc2[nH]c3ccc(C)cc3c2C1 9%, CC(=O)c1ccc2c(c1)C1C=CCC1C(c1cccc([N+](=O)[O-])c1)N2 (stereo not drawn) 0%, CC(C)COc1ccc2c(c1)c1c3n2CCNC3CCC1 (stereo not drawn) 9%, Cn1c(C(=O)Nc2ccc3c(c2)OCO3)cc2c(=O)n(C)c3ccccc3c21 42%, COc1cc([N+](=O)[O-])cc2c1NC(c1ccccc1)C1CC=CC21 (stereo not drawn) 10%, COc1cc(C2CC(=O)Nc3c2ccc2ccccc32)cc(Cl)c1O (stereo not drawn) 19%, Cn1c(-c2ccc(N)cc2)nc2ccccc21 24%, COc1ccc2[nH]c3c(c2c1)CCNC3=O 17%, COc1ccc(-c2nc(C(N)=O)c3[nH]c(=O)n(-c4cccc(Cl)c4)c3n2)cc1OC 13%, COc1cc([N+](=O)[O-])cc2c1N[C@@H](c1ccc(C(=O)O)cc1)[C@H]1CC=C[C@@H]21 42%
